# Test results published in PubChem BioAssay AID588727 (Southern Research Specialized Biocontainment Screening …, 2011).
# Among all 350,000 compounds or so, about 450 (0.13%) were called active. The rule behind the calls is not given here. Only a sample is shown. Potency and affinity values are given separately.
# Experiment: inhibitors of VEEV TC-83 cytopathic effect, confirmation, Vero cells (AID 588727)
# Details: VEEV TC-83 cytopathic effect inhibition, at 20 µM
# [1] = stronger effect = higher value unless noted
# [2] = measured here: 10K pilot screen inhibition, stronger effect = higher value
compound,measurement,setting,value
Nc1ccc(C(=O)OCc2nc3ccccc3[nH]2)cc1,inhibition,[1],2.64% (inactive)
COC(=O)c1ccc(C(=O)OCc2nc3cc4ccccc4cc3[nH]2)cc1,inhibition,[1],0.06% (inactive)
COc1ccc(CN(CC(=O)NCc2ccc(F)cc2)C(=O)c2csnn2)cc1,inhibition,[1],1.52% (inactive)
COc1ccc(NC(=O)c2nc[nH]c2C(=O)NCC(=O)OC(C)(C)C)cc1,inhibition,[1],3.26% (inactive)
Cc1cccc(C(=O)NNC(=S)NC(=O)c2ccccc2)c1,inhibition,[1],46.7% (inactive)
O=C(NNC(=S)NC(=O)c1ccccc1)c1ccc(O)cc1,inhibition,[1],4.47% (inactive)
Cc1ccc(C(=O)NC(=S)NNC(=O)c2ccccc2)cc1,inhibition,[1],0.96% (inactive)
O=C(NNC(=S)NC(=O)c1cccs1)c1ccc(O)cc1,inhibition,[1],3.95% (inactive)
Cc1ccc(C(=O)NNC(=O)c2ccco2)cc1,inhibition,[1],1.42% (inactive)
Cc1cccc(C(=O)NC(=S)NCc2ccccc2)c1,inhibition,[1],2.47% (inactive)
O=C(NNC(=S)NC(=O)c1ccco1)c1ccc(F)cc1,inhibition,[1],0.7% (inactive)
Cc1cccc(C(=O)NC(=S)NNC(=O)c2cccs2)c1,inhibition,[1],inactive
COc1ccccc1NC(=O)C1CCN(S(=O)(=O)c2cccc3nonc23)CC1,inhibition,[1],9.33% (inactive)
CCOC(=O)c1ccc(NC(=O)CSc2nnc(CNc3ccc(OC)cc3)n2C)cc1,inhibition,[1],0.98% (inactive)
O=C(c1ccc(N2CCOCC2)c([N+](=O)[O-])c1)N1CCCCC1,inhibition,[1],2.47% (inactive)
CC1CC(C)CN(CCCNC(=O)CN2C(=O)c3cccnc3Oc3ccccc32)C1 (centres undefined),inhibition,[1],inactive
O=C(CCC(=O)OCC(=O)c1ccc([N+](=O)[O-])cc1)Nc1ccccc1Cl,inhibition,[1],inactive
CCOc1ccc(CN2CCN(Cc3cn(CC)nc3C)CC2CCO)cc1 (centres undefined),inhibition,[1],inactive
CCOC(=O)c1sc2nc(C)nc(Nc3ccc(OC)cc3)c2c1C,inhibition,[1],3.17% (inactive)
COc1ccc(C(=O)Nc2ccccc2C(=O)N2CCCCCC2)cc1OC,inhibition,[1],5.61% (inactive)
CN1CCN(CCC(=O)Nc2ccc(C3CCCC3)cc2)CC1,inhibition,[1],4.6% (inactive)
O=C(Nc1ccc(N2CCN(C(=O)c3ccco3)CC2)cc1)c1cccnc1Cl,inhibition,stronger effect = higher value,0.8% (inactive)
same,inhibition,[2],1.86%
COc1ccc(C)cc1NC(=O)C1CCN(C(=O)Cc2ccccc2)CC1,inhibition,[1],0.59% (inactive)
O=C(COc1ccccc1)NNC(=S)NC(=O)c1ccccc1,inhibition,[1],52.2% (inactive)
COc1ccccc1C(=O)NNC(=S)NC(=O)c1sc2ccccc2c1Cl,inhibition,[1],4.48% (inactive)
COc1ccc(C(=O)NNC(=S)NC(=O)c2ccc(OC)cc2)cc1,inhibition,[1],2.82% (inactive)
COc1ccc(C(=O)NC(=S)NNC(=O)c2ccc(C)cc2)cc1,inhibition,[1],50.1% (inactive)
COc1ccc(C(=O)NC(=S)NNC(=O)COc2ccccc2)cc1,inhibition,[1],1.92% (inactive)
COc1ccccc1C(=O)NC(=S)NNC(=O)c1sc2ccccc2c1Cl,inhibition,[1],0.8% (inactive)
Cc1cccc(C)c1OCC(=O)NNC(=S)NC(=O)C1CC1,inhibition,[1],9.29% (inactive)
Cc1cccc(C(=O)NC(=S)NNC(=O)COc2c(C)cccc2C)c1,inhibition,[1],1.29% (inactive)
CCCc1nnc(NC(=O)CNc2ccc(F)cc2)s1,inhibition,[1],1.71% (inactive)
CN(C)c1ccc(CNC(=O)c2cc(S(=O)(=O)N3CCCC3)cn2C)cc1,inhibition,stronger effect = higher value,0.58% (inactive)
same,inhibition,[2],0.765%
Cc1ccc(C)c(S(=O)(=O)N/N=C/c2ccc(N3CCOCC3)cc2)c1,inhibition,[1],13% (inactive)
COc1ccc(-c2nnc(SCc3cccc(C)c3)n2N)cc1,inhibition,[1],1.8% (inactive)
O=c1n(Cc2ccccc2Cl)nc2n1-c1ccccc1SC2,inhibition,[1],1.6% (inactive)
CN1CCN(NC(=O)c2cn(-c3ccccc3)nc2-c2cccc(Br)c2)CC1,inhibition,[1],4.96% (inactive)
COc1ccc(C(=O)NC(=S)NCCc2ccccc2)cc1,inhibition,[1],inactive
O=C(CCc1ccccc1)NNC(=S)NC(=O)c1ccccc1,inhibition,[1],8.58% (inactive)
O=C(NC(=S)NNC(=O)c1cc2ccccc2cc1O)c1ccco1,inhibition,[1],35.8% (inactive)
COc1ccc(C(=O)NNC(=S)NC(=O)c2ccco2)cc1,inhibition,[1],3.21% (inactive)
CC1CCN(c2ccc(C(=O)OCC(=O)NCCN3C(=O)CSC3=O)cc2[N+](=O)[O-])CC1,inhibition,[1],2.94% (inactive)
Nc1nc(=O)n(C2CCCO2)cc1Br (centres undefined),inhibition,[1],inactive
CCCCn1nnnc1SCC(=O)NCc1ccco1,inhibition,[1],0.76% (inactive)
CCOc1ccc(CCNC(=O)CCc2nnc3ccc(N4CCOCC4)nn23)cc1OCC,inhibition,[1],0.04% (inactive)
CCN(CC(=O)Nc1ccc(NC(C)=O)cc1)C(=O)C12CC3CC(CC(Cl)(C3)C1)C2,inhibition,[1],inactive
Cn1cc(C(=O)Nc2ccc(Cl)c(Cl)c2)cn1,inhibition,[1],0.63% (inactive)
O=C(NC(Cc1c[nH]c2ccccc12)C(=O)O)c1cccs1 (centres undefined),inhibition,[1],0.43% (inactive)
O=C(NC(Cc1c[nH]c2ccccc12)C(=O)Nc1ccc(OC(F)(F)F)cc1)c1cccs1 (centres undefined),inhibition,[1],11.9% (inactive)
O=C(Nc1ccc(F)c([N+](=O)[O-])c1)c1cccs1,inhibition,[1],0.78% (inactive)
O=C(NC(Cc1c[nH]c2ccccc12)C(=O)N/N=C/c1ccc(Cl)cc1)c1cccs1 (centres undefined),inhibition,[1],6% (inactive)
Cc1cc(C)nc(N2C(=O)CC(C(=O)O)NC2=NCCc2c[nH]c3ccccc23)n1 (centres undefined),inhibition,[1],inactive
COc1ccc(/C=N/NC(=O)c2c(-c3ccccc3)noc2C)cc1,inhibition,[1],1.23% (inactive)
COc1cc2nc(N(CCCN(C)C)C(=O)c3ccc(S(=O)(=O)N4CCc5ccccc54)cc3)sc2cc1OC,inhibition,[1],5.52% (inactive)
CN(C)CCCN(C(=O)c1ccc(S(=O)(=O)N2CCc3ccccc32)cc1)c1nc2c(Cl)cccc2s1,inhibition,[1],12.6% (inactive)
O=C(NC1CONC1=O)OCC(Cl)(Cl)Cl (centres undefined),inhibition,[1],inactive
CCc1nnc(NC(=O)C2CC(=O)N(Cc3ccco3)C2)s1 (centres undefined),inhibition,[1],2.16% (inactive)
Cc1cccc[n+]1CC(=O)c1ccc([N+](=O)[O-])cc1,inhibition,[1],inactive
Cc1cc(C)c[n+](CC(=O)c2ccc(C)c([N+](=O)[O-])c2)c1,inhibition,[1],0.1% (inactive)
S=C(N/N=C/c1ccc2ncccc2c1)Nc1ccccc1,inhibition,[1],9.82% (inactive)
O=C(Nc1ccc2c(c1)CCCN2C(=O)c1cccs1)c1ccccc1,inhibition,[1],6.53% (inactive)
COc1ccccc1C(=O)Nc1ccc2c(c1)CCCN2C(=O)c1cccs1,inhibition,[1],4.26% (inactive)
